According to PubChem BioAssay AID1903 (Southern Research Specialized Biocontainment Screening …, 2009):
The whole screen tested about 310,000 compounds, of which about 1,200 (0.39%) were called active. How the calls were made is not given here. Not all results are given here. Potency and affinity values are given separately.

Each compound was assayed against Large T antigen (Simian virus 40) (UniProt P03070) (assay: SV40 large T antigen inhibitors, biochemical (AID 1903)). Conditions: SV40 large T antigen ATPase/helicase inhibition assay; at 20 µM; stronger effect = higher value.
Large T antigen (Simian virus 40), sequence (P03070 whole entry, looked up): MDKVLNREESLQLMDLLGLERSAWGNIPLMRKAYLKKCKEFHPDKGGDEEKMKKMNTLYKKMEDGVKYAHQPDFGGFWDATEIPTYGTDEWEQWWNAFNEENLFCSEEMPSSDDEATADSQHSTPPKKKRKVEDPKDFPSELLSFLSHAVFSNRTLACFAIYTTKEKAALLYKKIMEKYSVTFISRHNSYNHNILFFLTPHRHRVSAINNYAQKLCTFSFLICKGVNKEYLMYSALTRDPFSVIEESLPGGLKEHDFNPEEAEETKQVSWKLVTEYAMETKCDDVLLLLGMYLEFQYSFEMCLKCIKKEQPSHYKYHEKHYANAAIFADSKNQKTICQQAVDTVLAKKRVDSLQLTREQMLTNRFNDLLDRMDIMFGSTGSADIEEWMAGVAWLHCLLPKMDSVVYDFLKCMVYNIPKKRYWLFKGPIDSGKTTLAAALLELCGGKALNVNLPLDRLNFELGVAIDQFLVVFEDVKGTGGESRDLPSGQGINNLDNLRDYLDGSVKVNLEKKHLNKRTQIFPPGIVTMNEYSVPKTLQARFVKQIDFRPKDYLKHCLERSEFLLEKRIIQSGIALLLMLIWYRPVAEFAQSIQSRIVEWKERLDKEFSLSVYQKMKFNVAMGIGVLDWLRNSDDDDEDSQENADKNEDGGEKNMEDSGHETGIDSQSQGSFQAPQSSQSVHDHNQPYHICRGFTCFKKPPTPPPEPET

inhibition, inactive:
Cc1ccc([N+](=O)[O-])cc1NC1CC(O)C(CO)O1 (stereo not given) 3.41%
CN(C)CCN(C(=O)c1ccc(S(=O)(=O)N2CCc3ccccc32)cc1)c1nc2ccc(F)cc2s1 14.4%
Cc1ccc(S(=O)(=O)/C(C#N)=C/c2c(N3CC(C)OC(C)C3)nc3c(C)cccn3c2=O)cc1 (stereo not given) 23.9%
COc1cc2c(cc1OC)CN(C(=O)/C=C/c1cc(OC)c(OC)c(OC)c1)CC2 7.46%
O=C(N/N=C\c1ccc(OC(=O)c2ccco2)cc1)c1ccc(Cl)cc1 11.3%
O=C(N/N=C/c1ccc(OC(=O)c2ccco2)cc1)c1ccncc1 15.9%
C=CCc1ccccc1OCC(O)Cn1ccnc1C (stereo not given) 10.2%
O=c1ccc2cc3c4c(c2o1)CCCN4CCC3 3.45%
CC(C)c1cc(=O)oc2c3c4c(cc12)CCCN4CCC3 4.43%
CCc1ccc(NC(=O)[C@H](NC(=O)[C@@H]2Cc3ccccc3CN2)c2ccccc2)cc1 7.36%
CCCc1c(C(=O)N/N=C/C(C)=C/c2ccccc2)nnn1-c1nonc1N 15.4%
O=C(Cn1nnc(-c2ccc(NC(=O)c3ccccc3F)cc2)n1)NCc1ccc(F)cc1 16.3%
CCCc1nnc(NC(=O)Cn2c(=O)oc3ccccc32)s1 3.95%
CCc1nnc(NC(=O)Cn2c(=O)oc3ccccc32)s1 1.21%
N/C(=N\NS(=O)(=O)c1ccccc1)c1ccccn1 16.4%
Cc1nnc(NC(=O)CSc2nnc(C)n2Cc2ccccc2)s1 -83.7%
COC(=O)Nc1ccc([N+](=O)[O-])cc1OC 3%
COc1ccc(OC(=O)Nc2ccc([N+](=O)[O-])cc2OC)cc1 0.1%
COc1cccc(/C=N/Nc2ncnc3c2ncn3Cc2ccccc2)c1O 18.1%
Oc1cccc(/C=N/Nc2ncnc3c2ncn3Cc2ccccc2)c1 10.2%
CCc1nn(CC(=O)N2CCC(C(N)=O)CC2)c(=O)c2cc3occc3n12 5.76%
CCCCC(=O)N1C/C=C\[C@H](c2ccc(OC)cc2)N(Cc2ccc(F)cc2)C(=O)[C@@H]1C -1.49%
Cc1c(C(=O)OCC(=O)NCc2ccccc2)oc2ccccc12 13.4%
COC(=O)c1ccccc1NC(=O)c1cnn2c(C)cc(C)nc12 -5.22%
O=C(O)c1ccc(-n2c(/C=C/c3ccccc3)nc3ccccc3c2=O)cc1 13.9%
CCn1c(/C=C/c2cc(Br)ccc2O)nc2ccccc2c1=O 27%
COc1ccc(/C=C/c2nc3ccccc3c(=O)n2-c2cccc(C(=O)O)c2)cc1 12.5%
CCn1c(/C=C/c2ccc(O)cc2)nc2ccccc2c1=O 26.9%
CC(C)c1ccc(NC(=O)CSc2nc(-c3ccccc3F)nc3nc[nH]c23)cc1 3.55%
CCOc1ccc(CCNC(=O)CCC(=O)Nc2ccc3nc(N4CCN(C)CC4)cc(C)c3c2)cc1OCC 2.93%
O=C(CCl)N1c2ccccc2CCc2ccccc21 8.1%
O=C(CN1CCCCC1)N1c2ccccc2CCc2ccccc21 0.59%
Cc1cc(NS(=O)(=O)Cc2ccccc2)no1 3.2%
CCCN(C(=O)c1ccc(N(C)S(=O)(=O)c2ccc(C)cc2)cc1)C1CCS(=O)(=O)C1 (stereo not given) 11%
Cc1ccc(C)c(NS(=O)(=O)c2ccc(OCC(=O)N3CCOCC3)cc2)c1 4.78%
COc1cc(C(=S)N2CCCCC2)ccc1O 29.3%
COc1cc(C(=O)OCCN2CCCCC2)ccc1O 29.6%
O=C(NCCOc1ccccc1)C1CCC(=O)N(CCc2ccccn2)C1 (stereo not given) 5.44%
CN(C)c1ccc(C2/C(=C(/O)c3ccc(Br)cc3)C(=O)C(=O)N2C)cc1 (stereo not given) 8.15%
CC(C)C[C@H](NC(=O)[C@@H]1Cc2c([nH]c3ccccc23)C2c3ccccc3C(=O)N21)C(=O)NCC1CCCO1 (stereo not given in full) 8.64%
O=C1OCC/C1=C\c1ccccc1 6.44%
Cc1ccc(/C=C2\CCOC2=O)cc1 10.9%
CC(NC(=O)c1cc(S(=O)(=O)N2CCCC2)cn1C)c1ccccc1 (stereo not given) 5.41%
CN1C(C(=O)NCCc2cccs2)CC2Cn3c(nc4ccccc43)C21 (stereo not given) 21.1%
Cc1ccc2cc3c(N)c4c(C)ccc(C)c4nc3nc2c1 1.71%
Cc1cc2cc3c(=O)[nH]c(=O)[nH]c3nc2cc1C -1.5%
CCc1ccc2nc3nc(C)cc(C)c3c(N)c2c1 17.6%
CCc1ccc2nc(N)sc2c1 9.15%
Nc1[nH]nc2nc3ccccc3cc12 36%
CC1(C)Cc2nc3n[nH]c(N)c3cc2CO1 -1.93%
CCn1cc(CNC(=O)c2cc(-c3ccccc3OC)nc3ccccc23)c(C)n1 4.15%
O=C(c1ccc(Cl)cc1)c1oc2ccccc2c1CS(=O)(=O)c1ccccc1 1.36%
c1ccc(Oc2ccc3ccccc3n2)cc1 7.16%
COc1ccc(N(CC(=O)N2CCOCC2)S(C)(=O)=O)cc1OC 4.22%
CCCCn1c(=O)[nH]c(=O)c2c(C(=O)OCC)cc(-c3cccs3)nc21 4.89%
Cc1cc(NC(=O)c2cc(C(C)C)on2)nn1Cc1ccc(Cl)cc1 -0.65%
COC(=O)c1[nH]c2cccc(OC)c2c1NC(=O)CCN1CCSCC1 2.77%
CCN(CC)C(=O)C1CCC(CNS(=O)(=O)c2cccc3nsnc23)CC1 (stereo not given) 5.44%
COc1ccccc1C(=O)NCCC(=O)Nc1nc2ccccc2[nH]1 10.6%
CCOC(=O)/C(C#N)=C1/C(=O)N(Cc2ccccc2)c2ccccc21 11%
CCCCN1C(=O)/C(=C(/C#N)C(=O)N2CCCC2)c2ccccc21 7.04%
O=C(CN1C(=O)C2CCCCC2C1=O)Nc1nc(-c2ccc(F)cc2)cs1 (stereo not given) 12.1%
COc1ccc(Nc2ccccc2C(=O)O)cc1 31.6%
COc1ccc(Nc2cccc(Cl)c2)c(C(=O)O)c1 33.4%
COc1ccc(/C=N/Nc2nc(=O)[nH]nc2C)cc1OC 13.7%
COc1ccc(/C=N/Nc2ccccn2)cc1O 36.9%
COc1ccc(/C=N/Nc2ccccn2)cc1OC 9.61%
COc1cc(/C=N/Nc2ccc(C(=O)O)cc2)ccc1O 29.4%
COc1cc(/C=N/Nc2nc(C)cc(=O)[nH]2)ccc1O 35.4%
COc1cc(/C=N/Nc2ccccn2)cc(OC)c1O 29.8%
COc1ccc(/C=N/Nc2cc(=O)n(C)c(=O)n2C)cc1OC 9.25%
Cn1c(N/N=C\c2cccc(O)c2)cc(=O)n(C)c1=O -5.57%
CC(=O)c1sc(NC(=O)COc2ccccc2)nc1C 3.21%
CC(C)CCNC(=O)C(=O)Nc1cc2c3c(c1)CCC(=O)N3CCC2 -2.67%
COC(=O)c1ccc(CNC(=O)C23CC4CC(CC(C4)C2)C3)cc1 -3.62%
CCCCc1oc2c(c(=O)c1C)C(=O)CC(c1ccccc1)C2 (stereo not given) 4.52%
CCC(=O)N1CCN(c2ccc(NC(=O)c3ccc(C#N)cc3F)cc2Cl)CC1 6.06%
CCc1ccc(NC(=O)C(=O)N/N=C(\C)CC(=O)Nc2ccccn2)cc1 11.4%
CCC(NC(=O)c1ccc(C#CC2(O)CCCCC2)cc1)C(=O)O (stereo not given) 8.73%
COc1cc(/C=N/Nc2nn3cnnc3c3ccccc23)ccc1O 8.69%
COc1ccc(OC)c(/C=N/Nc2nncn2/N=C/c2cc(OC)ccc2OC)c1 12.7%
COc1ccc(/C=N/NC2=NCCCCC2)cc1 -2.48%
COc1ccc(/C=N/Nc2cc(C)nc3c(C)cccc23)cc1 4.3%
CCc1nnc(N/N=C/c2ccc(O)c(OC)c2)n1N 38%
COc1cc(/C=N/Nc2ccccc2)ccc1O 27.7%
COc1cccc2c(N/N=C/c3ccccc3)cc(C)nc12 4.18%
Oc1ccc(/C=N/NC2=NCCCCC2)cc1 25.1%
CCc1ccc(NC(=O)C2CCN(S(=O)(=O)c3ccc4c(c3)N(C(C)=O)CCO4)CC2)cc1 -0.74%
Cc1ccc(S(=O)(=O)NCCCN2CCCC2)cc1 13.3%
c1ccc(CNc2nc3ccccc3n2CCN2CCOCC2)nc1 7.87%
Cc1ccc(NC(=O)c2nc[nH]c2C(=O)N2CCC(C)CC2)cc1 9.16%
O=C(Cn1nc(-c2cccs2)ccc1=O)Nc1ccc(Br)cc1 3.47%
O=C1CC(C(=O)Nc2ccc(Cl)cc2[N+](=O)[O-])C2(CCCCC2)O1 (stereo not given) 6.86%
COc1ccccc1OCc1nn[nH]n1 11.9%
CCC1CCCCN1CCCNC(=O)c1cc2c(=O)[nH]c3ccccc3c2n1C (stereo not given) 8.49%
O=C(Nc1c(Cl)cc(Cl)cc1-c1nc2ccccc2s1)c1ccc(Br)o1 6.8%
COC(CN(C)C(=O)c1ccc(CS(=O)(=O)c2ccccc2C)o1)OC 6.06%
Cc1nnc(-c2ccccc2)c[n+]1[O-] 2.44%
Oc1c(Br)cc(/C=N/n2c(-c3ccccc3)n[nH]c2=S)cc1Br 29.7%
Oc1c(Br)cc(/C=N/n2c(-c3ccccc3)n[nH]c2=S)c(O)c1Br 30.1%
